Measurements as given in PubChem BioAssay (Tox21).
Inconclusive results are not listed. Calls of active or inactive are those of the source. Calls come from the whole dose curve.

Columns and labels:
[1] = target: Acetylcholinesterase (Homo sapiens) (UniProt P22303); experiment: Acetylcholinesterase (AChE) small molecule antagonists: colormetric cell-based qHTS assay (AID 1347395); conditions: SH-SY5Y cells AChE activity, colorimetric (Ellman); series mostly up to 115 µM; note: nearly all actives have a fitted effect of over 30% in size
Sequence of Acetylcholinesterase (Homo sapiens) (P22303 whole entry, looked up): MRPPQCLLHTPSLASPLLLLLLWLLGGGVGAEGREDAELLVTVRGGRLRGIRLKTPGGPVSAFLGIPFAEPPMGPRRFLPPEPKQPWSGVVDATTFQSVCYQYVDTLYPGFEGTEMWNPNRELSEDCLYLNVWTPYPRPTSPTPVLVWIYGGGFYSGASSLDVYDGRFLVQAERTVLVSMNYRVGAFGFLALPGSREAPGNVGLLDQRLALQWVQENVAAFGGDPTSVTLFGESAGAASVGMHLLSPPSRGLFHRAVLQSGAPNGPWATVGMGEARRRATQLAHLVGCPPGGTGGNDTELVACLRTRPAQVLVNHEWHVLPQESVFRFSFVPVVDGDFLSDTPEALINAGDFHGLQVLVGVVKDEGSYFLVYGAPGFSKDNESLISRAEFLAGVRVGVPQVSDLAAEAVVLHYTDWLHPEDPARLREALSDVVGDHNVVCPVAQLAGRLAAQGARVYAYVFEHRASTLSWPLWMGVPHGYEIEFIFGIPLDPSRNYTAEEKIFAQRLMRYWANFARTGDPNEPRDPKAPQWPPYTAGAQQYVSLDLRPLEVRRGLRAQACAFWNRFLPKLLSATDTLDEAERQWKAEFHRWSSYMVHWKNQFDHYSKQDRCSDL
Procedure, shortened: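 AChE inhibition read colorimetrically via DTNB–thiocholine in SH-SY5Y cells. Compound 30 min, substrate 90 min, both 37 C.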

[2] = target: Acetylcholinesterase (Homo sapiens) (UniProt P22303); experiment: Acetylcholinesterase (AChE) small molecule antagonists: enzyme-based qHTS assay (AID 1347397); conditions: Potency: AChE enzyme activity inhibition; outcome: AChE enzyme activity inhibition; series mostly up to 115 µM; note: nearly all actives have a fitted effect of over 55% in size
Procedure, shortened: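 Absorbance-based detection of thiocholine with DTNB served as the read-out. Recombinant human AChE was exposed to compound for 30 min at RT before a 10 min RT incubation with acetylthiocholine.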

[3] = target: Acetylcholinesterase (Homo sapiens) (UniProt P22303); experiment: Acetylcholinesterase (AChE) small molecule antagonists: fluorescence cell-based qHTS assay (AID 1347398); conditions: SH-SY5Y cells; Potency: AChE activity; outcome: AChE activity; series mostly up to 115 µM; note: nearly all actives have a fitted effect of over 50% in size
Procedure, shortened: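 Fluorimetric cell-based assay: intact SH-SY5Y cells, 30 min compound preincubation at 37 C, acetylthiocholine substrate with thiol probe Thiolite Green, 40 min RT development, fluorescence 490/520 nm.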

[4] = target: Acetylcholinesterase (Homo sapiens) (UniProt P22303); experiment: Acetylcholinesterase (AChE) small molecule antagonists: enzyme-based qHTS assay with human liver microsomes (AID 1347399); conditions: Potency: qHTS inhibition; outcome: qHTS inhibition; series mostly up to 115 µM; note: nearly all actives have a fitted effect of over 60% in size
Procedure, shortened: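 Recombinant human AChE (50 mU/mL in the enzyme mix) and human liver microsomes (0.25 mg/mL final) were preincubated with compound and NADPH (0.25 mg/mL final) for 30 min at 37 C. Acetylthiocholine/DTNB was then added; thiocholine was read colorimetrically after 10 min at room temperature.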
% is set by controls: 0 for no effect and ±100 for the full control effect.

CNCc1cc(F)ccc1Oc1ccc(Cl)c(Cl)c1
inactive: Potency [1] | Potency [2] | Potency [3] | Potency [4]

COC(=O)CCCCCCCCC(=O)OC
inactive: Potency [1] | Potency [2] | Potency [3] | Potency [4]

CCC1(CO)COCOC1
inactive: Potency [1] | Potency [2] | Potency [3] | Potency [4]

Nc1nnc(-c2ccc([N+](=O)[O-])o2)o1
inactive: Potency [1] | Potency [2] | Potency [3] | Potency [4]

COc1ccc(/C=C/c2cc(OC)cc(=O)o2)cc1
inactive: Potency [1] | Potency [2] | Potency [3] | Potency [4]

CC(C)CCOCc1ccccc1
inactive: Potency [1] | Potency [2] | Potency [3] | Potency [4]

COC(C(=O)O)c1ccccc1 (stereo unspecified)
inactive: Potency [1] | Potency [2] | Potency [3] | Potency [4]

CCN(CC)CCNC(C(=O)OCCC(C)C)c1ccccc1 (stereo unspecified)
inactive: Potency [1] | Potency [2] | Potency [3] | Potency [4]

O=C(Nc1ccc([N+](=O)[O-])cc1)Nc1ccc([N+](=O)[O-])cc1 (tested in a mixture with another compound)
inactive: Potency [1] | Potency [2] | Potency [3] | Potency [4]

CC(=O)SCC(CC(=O)c1ccc(C)cc1)C(=O)O (stereo unspecified)
inactive: Potency [1] | Potency [2] | Potency [3] | Potency [4]

OCC(CO)N[C@H]1C[C@](O)(CO)[C@@H](O)[C@H](O)[C@H]1O
inactive: Potency [1] | Potency [2] | Potency [3] | Potency [4]

CNC(=S)NC
inactive: Potency [1] | Potency [2] | Potency [3] | Potency [4]

C=CC(=C)CCCC(C)(C)OC(C)=O
inactive: Potency [1] | Potency [2] | Potency [3] | Potency [4]

C=CC(C)=CCC=C(C)C
inactive: Potency [1] | Potency [2] | Potency [3] | Potency [4]

c1ccc(-c2nc3ccccc3[nH]2)cc1
inactive: Potency [1] | Potency [2] | Potency [3] | Potency [4]

CCCCCCC1(C)CCC(=O)O1 (stereo unspecified)
inactive: Potency [1] | Potency [2] | Potency [3] | Potency [4]

O=CC1CC1
inactive: Potency [1] | Potency [2] | Potency [3] | Potency [4]

CCOc1ccccc1N
inactive: Potency [1] | Potency [2] | Potency [3] | Potency [4]

CCCO
inactive: Potency [1] | Potency [2] | Potency [3] | Potency [4]

CC1(C)C(=O)N(CO)C(=O)N1CO
inactive: Potency [1] | Potency [2] | Potency [3] | Potency [4]

Sc1nc2ccccc2s1
inactive: Potency [1] | Potency [2] | Potency [3] | Potency [4]

C[C@@H](c1ncncc1F)C(O)(Cn1cncn1)c1ccc(F)cc1F (stereo partly specified)
inactive: Potency [1] | Potency [2] | Potency [3] | Potency [4]

C[C@@H]1C[C@H]2[C@@H]3CCC4=CC(=O)C=C[C@]4(C)[C@@]3(F)[C@@H](O)C[C@]2(C)[C@@]1(O)C(=O)CO
inactive: Potency [1] | Potency [2] | Potency [3] | Potency [4]

Cc1c(N=C=O)cccc1N=C=O
inactive: Potency [1] | Potency [2] | Potency [3] | Potency [4]

CCCCN1CCCC1C(=O)Nc1c(C)cc(C)cc1C (stereo unspecified)
inactive: Potency [1] | Potency [2] | Potency [3] | Potency [4]

C=CCn1cc[n+](C)c1
inactive: Potency [1] | Potency [2] | Potency [3] | Potency [4]

O=C1CCCc2c1cc1ccc3cccc4ccc2c1c34
inactive: Potency [1] | Potency [2] | Potency [3] | Potency [4]

CCOc1ccc2[nH]cc(C(=O)NCc3ccccc3)c(=O)c2n1
inactive: Potency [1] | Potency [2] | Potency [3] | Potency [4]

O=C(Oc1ccccc1)c1cccc(C(=O)Oc2ccccc2)c1
inactive: Potency [1] | Potency [2] | Potency [3] | Potency [4]

CC(=O)OCCC(C)CC(C)(C)C (stereo unspecified)
inactive: Potency [1] | Potency [2] | Potency [3] | Potency [4]

CC[C@H](NC(=O)c1cc(F)ccc1NS(=O)(=O)c1cccc2cccnc12)c1ccccc1
inactive: Potency [1] | Potency [2] | Potency [3] | Potency [4]

CC(=O)C1CCCCC1=O (stereo unspecified)
inactive: Potency [1] | Potency [2] | Potency [3] | Potency [4]

CC(C)(C)OC(=O)N1C[C@@H](F)C[C@H]1C(=O)O
inactive: Potency [1] | Potency [2] | Potency [3] | Potency [4]

CCCCCCCCc1ccc(S(=O)(=O)O)cc1
inactive: Potency [1] | Potency [2] | Potency [3] | Potency [4]

OCCCO
inactive: Potency [1] | Potency [2] | Potency [3] | Potency [4]

O=C1N(c2ccccc2)c2ccccc2C1(Cc1ccncc1)Cc1ccncc1
inactive: Potency [1] | Potency [2] | Potency [3] | Potency [4]

CC(C)(C)c1nnc(NS(=O)(=O)c2ccc(N)cc2)s1
inactive: Potency [1] | Potency [2] | Potency [3] | Potency [4]

COC(=O)C1=C(C)NC(C)=C(C(=O)O[C@@H]2CCCN(Cc3ccccc3)C2)[C@@H]1c1cccc([N+](=O)[O-])c1
inactive: Potency [1] | Potency [2] | Potency [3] | Potency [4]

CC(C)NC(=O)c1ccc(C=O)cc1
inactive: Potency [1] | Potency [2] | Potency [3] | Potency [4]

O=c1c2ccccc2nnn1CCl
inactive: Potency [1] | Potency [2] | Potency [3] | Potency [4]

C[C@H](CN1CCCC1)C(=O)c1ccc(C(F)(F)F)cc1
inactive: Potency [1] | Potency [2] | Potency [3] | Potency [4]

CCC(C)S (stereo unspecified)
inactive: activity, negative = inhibition [1] 1.56% [at 4.07 µM] | activity change, negative = inhibition [2] 0.922% [at 4.07 µM] | activity change, negative = inhibition [3] 4.18% [at 3.98 µM] | activity change, negative = inhibition [4] -0.581% [at 4.07 µM]

C=CC(C)(CCC=C(C)C)OC(=O)C(C)C (stereo unspecified)
inactive: Potency [1] | Potency [2] | Potency [3] | Potency [4]

CCCCCCCCCCCCCCCC(=O)OC/C=C(C)/C=C/C=C(C)/C=C/C1=C(C)CCCC1(C)C
inactive: Potency [1] | Potency [2] | Potency [3] | Potency [4]
